Test results reported in PubChem BioAssay AID1619 (SRMLSC, 2009).
Screen size: about 220,000 compounds; about 830 (0.38%) were called active.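 Rule for the calls: active = compound inhibiting the enzyme by more than half at any dose during confirmatory dose-response retesting; inconclusive = strong single-dose inhibitors picked by rank but not retested; inactive = the rest.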 Only a sample is shown. Entries with a potency or affinity are not part of this list.

Biological target: Leucine aminopeptidase (Plasmodium falciparum (isolate 3D7)) (UniProt Q8IL11)
Test: P. falciparum M17LAP inhibitors, primary screen, biochemical, fluorogenic H-Leu-NHMec substrate, 1536-well (AID 1619);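 note: plate controls were full reaction with DMSO carrier for no effect and no enzyme background for full effect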
Conditions: recombinant M17LAP, H-Leu-NHMec fluorogenic kinetic assay; at 30 µM; active compounds read high

Leucine aminopeptidase (Plasmodium falciparum (isolate 3D7)), sequence (Q8IL11 whole entry, looked up): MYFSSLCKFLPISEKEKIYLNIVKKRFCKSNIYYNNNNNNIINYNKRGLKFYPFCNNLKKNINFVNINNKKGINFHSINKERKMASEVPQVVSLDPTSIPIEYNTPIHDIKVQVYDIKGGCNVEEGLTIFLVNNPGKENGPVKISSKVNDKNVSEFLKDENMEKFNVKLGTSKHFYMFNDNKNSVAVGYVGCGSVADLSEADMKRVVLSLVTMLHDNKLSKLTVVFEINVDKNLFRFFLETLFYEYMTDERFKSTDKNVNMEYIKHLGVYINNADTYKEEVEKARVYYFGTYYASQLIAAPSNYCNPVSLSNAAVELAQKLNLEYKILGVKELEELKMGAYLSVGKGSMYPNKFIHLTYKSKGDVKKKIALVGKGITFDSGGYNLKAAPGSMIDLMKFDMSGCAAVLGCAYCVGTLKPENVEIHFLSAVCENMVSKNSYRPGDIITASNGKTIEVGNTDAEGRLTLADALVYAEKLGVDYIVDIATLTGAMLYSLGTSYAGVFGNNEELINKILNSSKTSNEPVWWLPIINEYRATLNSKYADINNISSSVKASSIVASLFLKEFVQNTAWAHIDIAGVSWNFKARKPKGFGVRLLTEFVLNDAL

Row | SMILES | inhibition
1 | O=C(Cc1c(F)cccc1Cl)Nc1cc(S(=O)(=O)N2CCCCC2)ccc1N1CCOCC1 | 10.3% (inactive)
2 | COc1cccc(Nc2cc(C)nc3nc(C)nn23)c1 | 1.55% (inactive)
3 | Cc1cc(C)c(NC(=O)CCCOC(=O)C2=COCCO2)c(C)c1 | 12.3% (inactive)
4 | O=C(NCc1ccco1)C(c1ccccc1)N(Cc1cccnc1)C(=O)Cn1nnc2ccccc21 (configuration not stated) | 2.12% (inactive)
5 | CCOC(=O)N1CCC(NC(=O)c2cc(S(=O)(=O)N3CCOCC3)ccc2F)CC1 | -2.28% (inactive)
6 | O=C(Nc1ccc(F)c(F)c1)c1cnc(-c2ccccc2)nc1-c1ccccc1 | 6.48% (inactive)
7 | COc1ccccc1NC(=S)NCCc1c[nH]c2ccccc12 | 1.87% (inactive)
8 | CC1(C)CC2CC(C)(CN2Cc2c(O)ccc3ccccc23)C1 (configuration not stated) | -1.68% (inactive)
9 | O=C(CCC(=O)N/N=C/c1ccco1)N/N=C/c1ccco1 | 6.28% (inactive)
10 | CC1C(=O)NN=C1C(=O)N/N=C/c1ccco1 (configuration not stated) | 5.8% (inactive)
11 | CCc1cc2cc(OC)ccc2nc1SCC(=O)NNC(=O)c1ccco1 | -4.39% (inactive)
12 | CCOC(=O)CC(=O)CSc1nc2ccc(OC)cc2cc1C | -7.77% (inactive)
13 | COc1ccc2cc(C)c3nnc(SCC(=O)Nc4cc(OC)c(OC)cc4C(=O)O)n3c2c1 | 3.81% (inactive)
14 | COc1ccc(OC)c(NC(=O)CSc2nc3ccccc3cc2Cc2ccccc2)c1 | -12.8% (inactive)
15 | CC(C)CN(CC(C)C)S(=O)(=O)N1CCC(C(=O)NCc2ccc3c(c2)OCO3)CC1 | -3.17% (inactive)
16 | CS(=O)(=O)C1=NSC2=NC(=O)/C(=C\c3ccc(-c4ccccc4)o3)C(=N)N21 | 55.5% (inactive)
17 | Cc1ccc(-n2cccc2/C=C2/C(=N)N3C(=NC2=O)SN=C3S(C)(=O)=O)cc1 | 26.3% (inactive)
18 | CC(C)S(=O)(=O)C1=NSC2=NC(=O)/C(=C\c3ccc(-c4cccc(C(=O)O)c4)o3)C(=N)N21 | 46.5% (inactive)
19 | N=C1/C(=C\c2ccc(-c3ccc(C(=O)O)cc3)o2)C(=O)N=C2SC=C(c3ccccc3)N12 | 23.3% (inactive)
20 | Cc1ccc(-n2nc(C)c3c2OC(N)=C(C#N)C3c2ccncc2)cc1 (configuration not stated) | 21.6% (inactive)
21 | Cc1cc(C(=O)NC2CCCCC2)on1 | 13.6% (inactive)

Row | SMILES | inhibition
22 | O=C(COC(=O)c1cncc(Br)c1)NCc1ccccc1 | -0.29% (inactive)
23 | C/C(=N/O)c1no[n+]([O-])c1/C(C)=N\O | 4.25% (inactive)
24 | COC(=O)CSc1nc2cc(Cl)ccc2c(=O)n1C1CCCC1 | -2.31% (inactive)
25 | Cc1c(N=C(N)/N=C(\N)Nc2ccc(Br)cc2)c(=O)n(-c2ccccc2)n1C | -11.5% (inactive)
26 | CC1CCCCN1S(=O)(=O)c1ccc(N(C(=O)c2cnccn2)C(C(=O)NC2CCCCC2)c2cccs2)cc1 (configuration not stated) | -5% (inactive)
27 | CC(C)C(=O)c1cc2c(cc1NC(=O)c1cccs1)OCCO2 | 2.83% (inactive)
28 | CC(OC(=O)c1cc2c(ccc3ccccc32)oc1=O)c1nc2ccccc2s1 (configuration not stated) | -3.25% (inactive)
29 | Cc1cc(NCc2ccc3c(c2)OCO3)n2nc(C)nc2n1 | -0.05% (inactive)
30 | COc1cccc(-c2nnn(CC(=O)Nc3ccc(C)cc3C)n2)c1OC | -10% (inactive)
31 | COc1cccc(-c2nnn(CC(=O)NC3CCCC3)n2)c1OC | 13.1% (inactive)
32 | CC(=O)c1cc(CN2CCN(CC=C(C)C)C(CCO)C2)cs1 (configuration not stated) | -1.16% (inactive)
33 | CC1(C)CC(C#N)(N2CCOCC2)CCO1 (configuration not stated) | -15.2% (inactive)
34 | COc1cccc2c(SCC(=O)N/N=C/c3ccc(O)cc3O)cc(C)nc12 | 16.9% (inactive)
35 | COc1cccc2c(SCC(=O)N/N=C/c3ccccc3)cc(C)nc12 | 2.63% (inactive)
36 | Cc1ccc2nc(C(O)C(O)c3nc4ccc(C)cc4[nH]3)[nH]c2c1 (configuration not stated) | 12.8% (inactive)
37 | COc1ccc(/C=N/NC(=O)c2[nH]c(C)c(C(=O)N/N=C/c3ccc(OC)cc3)c2C)cc1 | -5.84% (inactive)
38 | Cc1[nH]c(C(=O)N/N=C/c2ccc(N(C)C)cc2)c(C)c1C(=O)N/N=C/c1ccc(N(C)C)cc1 | -3.97% (inactive)
39 | O=C(N/N=C/c1cccs1)c1c[nH]c2ccccc12 | 19.5% (inactive)
40 | O=C(COc1ccc(C(=O)c2ccccc2)cc1)NCC(=O)Nc1ccccc1Br | 0.07% (inactive)
41 | O=C1/C(=C/c2cccnc2)CCC/C1=C\c1cccnc1 | 12.8% (inactive)
42 | Cn1c(-c2ccccc2)n[nH]c1=S | -6.39% (inactive)

Row | SMILES | inhibition
43 | N#Cc1cc(-c2ccccc2)nn1-c1ccccc1 | -15.3% (inactive)
44 | O=C(CN1C(=O)CSC1=O)Nc1ccc2c(c1)OCCO2 | 53.7% (inactive)
45 | O=C(Nc1nncs1)c1cccnc1Cl | 26.3% (inactive)
46 | CCOc1ccccc1C(=O)Nc1nncs1 | -3.85% (inactive)
47 | O=C(Nc1ccccc1C(=O)Nc1nncs1)c1ccccc1 | 11.8% (inactive)
48 | Cc1nnc(NC(=O)c2ccccc2Br)s1 | -1.4% (inactive)
49 | CCCCc1nc2sc3c(c2c(=O)[nH]1)CCC3 | -6.58% (inactive)
50 | COc1ccccc1C1SCCN1S(C)(=O)=O (configuration not stated) | -6.23% (inactive)
51 | COc1cccc(OCC(=O)O/N=C(\N)c2ccc(OC)c(OC)c2)c1 | -15% (inactive)
52 | COc1ccc2oc(C)c(C(N)=O)c2c1 | 2.03% (inactive)
53 | CCOC(=O)CCC(=O)c1c(C)oc2ccc(OC)cc12 | 9.88% (inactive)
54 | O=C1NC[C@H](Cc2ccc(O)cc2)N(CCc2cccc3ccccc23)C1=O | -2.35% (inactive)
55 | O=C(CN1C(=O)C2CC=CCC2C1=O)Nc1ccc(S(=O)(=O)Nc2ncccn2)cc1 (configuration not stated) | 1.4% (inactive)
56 | CCOC(=O)c1ccc(NC(=O)CN2C(=O)CSC2=O)cc1 | 19% (inactive)
57 | CCOc1ccc(N2C(=O)C3CCCN3C2=O)cc1 (configuration not stated) | -1.37% (inactive)
58 | CCOC(=O)c1ccc(NC(=O)CN2C(=O)CCC2=O)cc1 | -7.84% (inactive)
59 | CCOc1ccc(NC(=O)CN2C(=O)NC(CCSC)C2=O)cc1 (configuration not stated) | 27.7% (inactive)
60 | COc1ccc(NC(=O)CN2C(=O)CSC2=O)cc1 | 30.1% (inactive)
61 | CCOc1ccc(NC(=O)C2CCC(N3C(=O)C4CC=CCC4C3=O)CC2)cc1 (configuration not stated) | 48% (inactive)
62 | COc1ccc(NC(=O)CN2C(=O)CSC(C)C2=O)c(OC)c1 (configuration not stated) | 37.7% (inactive)
